This passage reports growth results from PubChem BioAssay (NCI).

Each structure is given as a SMILES string. About 83,000 compounds went through this panel and 20% of them were active in at least one assay; those are over-represented in the sample as a whole.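 Growth was measured after 48 h exposure to one concentration of compound in 96-well plates. Values under 10 count as active.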 Values without a mark were called inactive. The source made the active and inactive calls.

Some test systems named below: NCI-H23 lung; NCI-H226 lung; NCI-H322M lung; HOP-62 NSCLC; NCI-H460 lung; HOP-92 NSCLC; NCI-H522 lung; A549/ATCC NSCLC; 786-0 renal; COLO 205 colon; DU-145 prostate; K-562 leukemia; MALME-3M melanoma; MDA-MB-231 breast; RXF 393 renal; SF-268 CNS; SF-295 CNS; SF-539 CNS; UACC-257 melanoma; M14 melanoma.
What all share (test): NCI-60 one-dose screen, 48 h (100 = growth as untreated, 0 = no growth, -100 = all killed)
Conditions in all cases: 10 µM unless noted

As to `Cc1cc(C(C)(C)C)ccc1O`, the growth in the experiment on NCI-H23 lung was 90.9%; in the experiment with NCI-H226 lung it was 92.2%; with NCI-H322M lung, 104%; in the experiment with HOP-62 NSCLC it was 102%; in the experiment with NCI-H460 lung, 105%; in the experiment on HOP-92 NSCLC it was 94.4%. Also, the growth with NCI-H522 lung is 102%; in the experiment with A549/ATCC NSCLC, 104%; in the experiment on 786-0 renal, 111%; with COLO 205 colon it was 107%; with DU-145 prostate, 104%; in the experiment on K-562 leukemia it was 103%. Besides, the growth in the experiment on MALME-3M melanoma was 104%; in the experiment on MDA-MB-231 breast, 118%; in the experiment with RXF 393 renal, 102%; in the experiment on SF-268 CNS, 97.3%; in the experiment on SF-295 CNS it was 110%; in the experiment on SF-539 CNS it was 111%. For the same compound, the values for the growth with UACC-257 melanoma and in the experiment with M14 melanoma were 100% and 102%, respectively.
With `CCN(CC)CCn1c(=O)n(C)c2ccccc21`, the growth with NCI-H23 lung was 97.4%; in the experiment with NCI-H226 lung, 102%; in the experiment on NCI-H322M lung, 106%; with HOP-62 NSCLC, 107%; in the experiment on NCI-H460 lung, 106%; in the experiment on HOP-92 NSCLC, 93.7%. The growth was 108% in the experiment on NCI-H522 lung; 105% in the experiment with A549/ATCC NSCLC; 111% in the experiment with 786-0 renal; 109% with COLO 205 colon; 109% in the experiment on DU-145 prostate; 103% in the experiment on K-562 leukemia. Moreover, the growth is 103% in the experiment with MALME-3M melanoma; 119% in the experiment with MDA-MB-231 breast; 106% with RXF 393 renal; 101% in the experiment on SF-268 CNS; 111% in the experiment with SF-295 CNS; 98.1% in the experiment with SF-539 CNS. In addition, the growth in the experiment on UACC-257 melanoma was 97.5%; in the experiment on M14 melanoma, 108%.
On to `N[C@@H](CCC(=O)CCl)C(=O)O`, for which the growth with NCI-H23 lung is 97.3% [20 µM]; with NCI-H226 lung, 104% [20 µM]; in the experiment with NCI-H322M lung, 98.1% [20 µM]; with HOP-62 NSCLC, 95.9% [20 µM]; with NCI-H460 lung, 106% [20 µM]; in the experiment on HOP-92 NSCLC it was 84.6% [20 µM]. The growth in the experiment with NCI-H522 lung is 77.1% [20 µM]; in the experiment on A549/ATCC NSCLC, 102% [20 µM]; in the experiment with 786-0 renal it was 101% [20 µM]; with COLO 205 colon it was 106% [20 µM]; in the experiment with DU-145 prostate it was 105% [20 µM]; in the experiment on K-562 leukemia, 82.9% [20 µM]. Further, the growth in the experiment with MALME-3M melanoma is 92.5% [20 µM]; in the experiment with MDA-MB-231 breast it was 92.2% [20 µM]; in the experiment on RXF 393 renal, 112% [20 µM]; with SF-268 CNS, 98.4% [20 µM]; in the experiment with SF-295 CNS, 98.9% [20 µM]; in the experiment with SF-539 CNS, 104% [20 µM]. Also, the growth in the experiment with UACC-257 melanoma was 99.9% [20 µM]; in the experiment on M14 melanoma, 95.9% [20 µM].
For `CC1=C([Te]c2ccccc2)C(=O)c2ccccc2C1=O`, the growth in the experiment with NCI-H23 lung is -33.9% (active); with NCI-H226 lung, -52.1% (active); with NCI-H322M lung, -22.8% (active); in the experiment on HOP-62 NSCLC, -49.5% (active); in the experiment on NCI-H460 lung it was -57.7% (active); in the experiment with HOP-92 NSCLC, -53.8% (active). Also, the growth was -15.3% (active) in the experiment with NCI-H522 lung; -66.1% (active) with A549/ATCC NSCLC; -46.2% (active) in the experiment on 786-0 renal; -83.6% (active) in the experiment on COLO 205 colon; -53.4% (active) in the experiment on DU-145 prostate; 14.7% in the experiment on K-562 leukemia. Also, the growth with MALME-3M melanoma was -49.5% (active); with MDA-MB-231 breast, -24.6% (active); in the experiment with RXF 393 renal, -35.5% (active); with SF-268 CNS, -18.1% (active); with SF-295 CNS it was -34.5% (active); in the experiment with SF-539 CNS, -71.4% (active). The growth in the experiment on UACC-257 melanoma was -26.2% (active); in the experiment on M14 melanoma, -22.1% (active).
For `C[C@]12CC[C@H]3[C@@H](CC=C4c5nc(-c6ccc(Br)cc6)sc5CC[C@@]43C)[C@@H]1CC[C@@H]2O`, the growth in the experiment with NCI-H23 lung was 88.4%; in the experiment with NCI-H226 lung, 100%; in the experiment on NCI-H322M lung, 94.7%; in the experiment on HOP-62 NSCLC, 106%; in the experiment on NCI-H460 lung, 106%; in the experiment on HOP-92 NSCLC, 130%. Besides, the growth with NCI-H522 lung was 97.5%; in the experiment on A549/ATCC NSCLC, 106%; in the experiment on 786-0 renal, 45%; with COLO 205 colon, 119%; in the experiment on DU-145 prostate, 108%; with K-562 leukemia, 76.7%. Besides, the growth in the experiment on MALME-3M melanoma was 103%; in the experiment on MDA-MB-231 breast, 89.5%; in the experiment on RXF 393 renal, 3.87% (active); in the experiment with SF-268 CNS it was 90.2%; in the experiment on SF-295 CNS, 63.5%; with SF-539 CNS, 9.53% (active). For the same compound, the growth in the experiment on UACC-257 melanoma was 114%; in the experiment with M14 melanoma it was 90.5%.
In the case of `O=C(NC(Cl)=C(Cl)Cl)P(=O)(c1ccccc1)c1ccccc1`, the growth is 105% in the experiment with NCI-H23 lung; 101% in the experiment with NCI-H226 lung; 108% with NCI-H322M lung; 104% in the experiment with HOP-62 NSCLC; 114% in the experiment on NCI-H460 lung; 97.4% in the experiment on HOP-92 NSCLC. Besides, the growth in the experiment on NCI-H522 lung is 99.4%; in the experiment with A549/ATCC NSCLC, 101%; with 786-0 renal, 101%; with COLO 205 colon, 118%; in the experiment with DU-145 prostate, 118%; with K-562 leukemia, 121%. In addition, the growth with MALME-3M melanoma was 104%; in the experiment on MDA-MB-231 breast, 98.9%; with RXF 393 renal it was 100%; in the experiment with SF-268 CNS, 110%; with SF-295 CNS, 72.9%; in the experiment on SF-539 CNS, 106%. For the same compound, the values for the growth with UACC-257 melanoma and with M14 melanoma were 110% and 111%, respectively.
Turning to `CC/C(Cc1ccccc1)=C(\c1ccc(OCCN2CCCC2)cc1)c1ccc(OC(=O)NCc2ccccc2)cc1`, the growth is 90.8% in the experiment on NCI-H23 lung; 92.1% in the experiment on NCI-H226 lung; 84.9% with NCI-H322M lung; 76.7% in the experiment with HOP-62 NSCLC; -45.2% (active) with NCI-H460 lung; 38.6% in the experiment on HOP-92 NSCLC. In addition, the growth in the experiment on NCI-H522 lung is 81.5%; in the experiment with A549/ATCC NSCLC it was 42.4%; in the experiment with 786-0 renal it was 20.7%; in the experiment on COLO 205 colon, -66.6% (active); in the experiment with DU-145 prostate it was 61.1%; in the experiment on K-562 leukemia, -39.1% (active). In addition, the growth in the experiment on MALME-3M melanoma is -59.6% (active); in the experiment with MDA-MB-231 breast, 51.6%; in the experiment on RXF 393 renal it was 56.5%; in the experiment with SF-268 CNS, 67.7%; in the experiment on SF-295 CNS, 86.2%; with SF-539 CNS, 59%. For the same compound, the growth was 58.1% in the experiment on UACC-257 melanoma and -60.7% (active) in the experiment on M14 melanoma.
